From PubChem BioAssay AID1159580 (chemical genetic matrix, 2015)
“And” between values parts separate entries of the source, which are not always exact repeats. Identical values can stand only once. The campaign covered roughly 5,500 compounds. About 2,000 (36%) were called active. Another 18% or so got no clear call; they are omitted. Cut-off read from the data, not from the text of the source: active = normalized growth mostly below about 0.91 (no sharp cut-off); inconclusive = no clear call, values can overlap the other calls; inactive = mostly above about 0.92. The list shows a part of the results.

Experiment: chemical genetic growth profiling, strain panel (AID 1159580);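 note: tested at 20 µM; growth read once vehicle control cultures reached saturation at 30 °C; 1 = growth at the plate median or of vehicle wells; lower values mean less growth of the strain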
Conditions: growth OD

Measured: normalized growth

O=C(OCC(O)CO)c1ccccc1Nc1ccnc2cc(Cl)ccc12 (configuration not stated)
inactive: S. cerevisiae deletion strains, locus YAL013W, strain DEP1, stronger effect = lower value 0.996 | S. cerevisiae deletion strains, locus YBR021W, strain FUR4, stronger effect = lower value 1.01 | S. cerevisiae deletion strains, locus YBR229C, strain ROT2, stronger effect = lower value 0.994 | S. cerevisiae deletion strains, locus YCL029C, strain bik1, stronger effect = lower value 0.961 | S. cerevisiae deletion strains, locus YDL035C, strain GPR1, stronger effect = lower value 1.01 | S. cerevisiae deletion strains, locus YDL074C, strain BRE1, stronger effect = lower value 0.978 | S. cerevisiae deletion strains, locus YDL101C, strain DUN1, stronger effect = lower value 0.98 | S. cerevisiae deletion strains, locus YDL134C, strain PPH21, stronger effect = lower value 0.999 | S. cerevisiae deletion strains, locus YDL185W, strain tfp1, stronger effect = lower value 0.978 | S. cerevisiae deletion strains, locus YDL192W, strain arf1, stronger effect = lower value 0.99 | S. cerevisiae deletion strains, locus YDR101C, strain arx1, stronger effect = lower value 0.988 | S. cerevisiae deletion strains, locus YDR150W, strain NUM1, stronger effect = lower value 0.98 | S. cerevisiae deletion strains, locus YDR162C, strain NBP2, stronger effect = lower value 0.992 | S. cerevisiae deletion strains, locus YDR318W, strain mcm21, stronger effect = lower value 0.977 | S. cerevisiae deletion strains, locus YDR388W, stronger effect = lower value 0.997 | S. cerevisiae deletion strains, locus YDR502C, strain sam2, stronger effect = lower value 0.975 | S. cerevisiae deletion strains, locus YEL061C, strain CIN8, stronger effect = lower value 0.997 | S. cerevisiae deletion strains, locus YER110C, stronger effect = lower value 0.978 | S. cerevisiae deletion strains, locus YER155C, strain BEM2, stronger effect = lower value 0.988 | S. cerevisiae deletion strains, locus YER167W, strain BCK2, stronger effect = lower value 0.986 | S. cerevisiae deletion strains, locus YGL078C, strain dbp3, stronger effect = lower value 0.995 | S. cerevisiae deletion strains, locus YGL086W, strain mad1, stronger effect = lower value 0.999 | S. cerevisiae deletion strains, locus YGL248W, strain PDE1, stronger effect = lower value 0.983 | S. cerevisiae deletion strains, locus YGR078C, strain PAC10, stronger effect = lower value 0.962 | S. cerevisiae deletion strains, locus YGR135W, strain pre9, stronger effect = lower value 0.974 | S. cerevisiae deletion strains, locus YGR229C, strain SMI1, stronger effect = lower value 0.981 | S. cerevisiae deletion strains, locus YGR252W, strain gcn5, stronger effect = lower value 1.06 | S. cerevisiae deletion strains, locus YHR030C, strain SLT2, stronger effect = lower value 0.991 and 0.957 | S. cerevisiae deletion strains, locus YHR079C, strain IRE1 (second series), stronger effect = lower value 0.989 | S. cerevisiae deletion strains, locus YHR079C, strain IRE1, stronger effect = lower value 0.969 | S. cerevisiae deletion strains, locus YHR094C, strain hxt1, stronger effect = lower value 0.979 | S. cerevisiae deletion strains, locus YHR129C, strain ARP1, stronger effect = lower value 0.981 | S. cerevisiae deletion strains, locus YHR200W, strain rpn10, stronger effect = lower value 0.987 | S. cerevisiae deletion strains, locus YIL066C, strain RNR3, stronger effect = lower value 0.98 | S. cerevisiae deletion strains, locus YIL073C, strain SPO22, stronger effect = lower value 0.925 | S. cerevisiae deletion strains, locus YIL125W, strain kgd1, stronger effect = lower value 0.991 | S. cerevisiae deletion strains, locus YIR030C, strain dcg1, stronger effect = lower value 0.988 | S. cerevisiae deletion strains, locus YJL095W, strain BCK1, stronger effect = lower value 0.943 and 0.974 | S. cerevisiae deletion strains, locus YJL134W, strain LCB3, stronger effect = lower value 0.993 | S. cerevisiae deletion strains, locus YJL168C, strain set2, stronger effect = lower value 0.995 | S. cerevisiae deletion strains, locus YJL187C, strain SWE1 (second series), stronger effect = lower value 0.936 | S. cerevisiae deletion strains, locus YJR043C, strain POL32, stronger effect = lower value 0.982 | S. cerevisiae deletion strains, locus YJR066W, strain TOR1, stronger effect = lower value 0.912 | S. cerevisiae deletion strains, locus YJR075W, strain HOC1, stronger effect = lower value 0.978 | S. cerevisiae deletion strains, locus YKL009W, strain mrt4, stronger effect = lower value 0.968 | S. cerevisiae deletion strains, locus YKL068W, stronger effect = lower value 0.987 | S. cerevisiae deletion strains, locus YKL085W, strain MDH1 (second series), stronger effect = lower value 0.975 | S. cerevisiae deletion strains, locus YKL085W, strain MDH1, stronger effect = lower value 0.975 | S. cerevisiae deletion strains, locus YKL190W, strain CNB1, stronger effect = lower value 0.984 | S. cerevisiae deletion strains, locus YKR001C, strain vps1, stronger effect = lower value 0.99 | S. cerevisiae deletion strains, locus YLR039C, strain RIC1, stronger effect = lower value 1.01 | S. cerevisiae deletion strains, locus YLR058C, strain SHM2, stronger effect = lower value 0.986 | S. cerevisiae deletion strains, locus YLR102C, strain apc9, stronger effect = lower value 0.992 | S. cerevisiae deletion strains, locus YLR113W, strain HOG1, stronger effect = lower value 1.01 | S. cerevisiae deletion strains, locus YLR262C, strain YPT6, stronger effect = lower value 1.03 | S. cerevisiae deletion strains, locus YLR268W, strain sec22, stronger effect = lower value 0.918 | S. cerevisiae deletion strains, locus YLR330W, strain CHS5, stronger effect = lower value 0.988 | S. cerevisiae deletion strains, locus YLR342W, strain FKS1 (second series), stronger effect = lower value 1.05 | S. cerevisiae deletion strains, locus YLR371W, strain rom2, stronger effect = lower value 0.985 | S. cerevisiae deletion strains, locus YLR418C, strain cdc73, stronger effect = lower value 0.924 | S. cerevisiae deletion strains, locus YML016C, strain PPZ1, stronger effect = lower value 0.999 | S. cerevisiae deletion strains, locus YML032C, strain rad52, stronger effect = lower value 0.971 | S. cerevisiae deletion strains, locus YML124C, strain tub3, stronger effect = lower value 0.988 | S. cerevisiae deletion strains, locus YMR078C, strain ctf18, stronger effect = lower value 0.99 | S. cerevisiae deletion strains, locus YMR223W, strain ubp8, stronger effect = lower value 1.01 | S. cerevisiae deletion strains, locus YMR263W, strain SAP30, stronger effect = lower value 0.976 | S. cerevisiae deletion strains, locus YMR307W, strain GAS1, stronger effect = lower value 0.984 | S. cerevisiae deletion strains, locus YNL067W, strain RPL9B, stronger effect = lower value 0.968 | S. cerevisiae deletion strains, locus YNL128W, strain TEP1, stronger effect = lower value 0.975 | S. cerevisiae deletion strains, locus YNL153C, strain GIM3, stronger effect = lower value 0.976 | S. cerevisiae deletion strains, locus YNL183C, strain NPR1, stronger effect = lower value 0.899 | S. cerevisiae deletion strains, locus YNL233W, strain BNI4, stronger effect = lower value 0.974 | S. cerevisiae deletion strains, locus YNL250W, strain rad50, stronger effect = lower value 0.969 | S. cerevisiae deletion strains, locus YNL271C, strain bni1, stronger effect = lower value 0.987 | S. cerevisiae deletion strains, locus YNL298W, strain CLA4, stronger effect = lower value 0.993 | S. cerevisiae deletion strains, locus YNL307C, strain MCK1, stronger effect = lower value 0.983 | S. cerevisiae deletion strains, locus YNL322C, strain KRE1, stronger effect = lower value 0.988 | S. cerevisiae deletion strains, locus YNR052C, strain pop2, stronger effect = lower value 1.01 | S. cerevisiae deletion strains, locus YOL006C, strain TOP1, stronger effect = lower value 0.929 | S. cerevisiae deletion strains, locus YOL012C, strain htz1 1.65 | S. cerevisiae deletion strains, locus YOL147C, strain pex11, stronger effect = lower value 0.98 | S. cerevisiae deletion strains, locus YOR061W, strain CKA2, stronger effect = lower value 0.99 | S. cerevisiae deletion strains, locus YOR069W, strain VPS5, stronger effect = lower value 0.996 | S. cerevisiae deletion strains, locus YOR136W, strain idh2, stronger effect = lower value 0.998 | S. cerevisiae deletion strains, locus YOR144C, strain elg1, stronger effect = lower value 0.993 | S. cerevisiae deletion strains, locus YOR184W, strain ser1, stronger effect = lower value 0.954 | S. cerevisiae deletion strains, locus YOR231W, strain MKK1, stronger effect = lower value 0.983 | S. cerevisiae deletion strains, locus YOR316C, strain cot1, stronger effect = lower value 0.982 | S. cerevisiae deletion strains, locus YPL055C, strain LGE1, stronger effect = lower value 0.938 | S. cerevisiae deletion strains, locus YPL241C, strain CIN2, stronger effect = lower value 0.991 | S. cerevisiae deletion strains, locus YPL256C, strain CLN2, stronger effect = lower value 0.927 | S. cerevisiae deletion strains, locus YPR119W, strain clb2, stronger effect = lower value 0.99 | S. cerevisiae deletion strains, locus YPR141C, strain kar3, stronger effect = lower value 0.97 | S. cerevisiae deletion strains, locus YPR163C, strain tif3, stronger effect = lower value 0.979 | S. cerevisiae deletion strains, locus YPR167C, strain met16, stronger effect = lower value 0.989 | S. cerevisiae deletion strains, strain wtn01, stronger effect = lower value 0.98 | S. cerevisiae strains, strain wild type, stronger effect = lower value 0.991
